Cytotoxicity data for 93 molecules are collected here from PubChem BioAssay AID431 (Sanford-Burnham Center for Chemical Genomics, 2006).

Values joined by “and” are separate entries in the source; they are usually repeats but may differ in a detail not shown here. Equal entries are not always repeated. Screen size: about 63,000 compounds; about 1,100 (1.7%) were called active. The sample holds actives, similar compounds and a random draw of the others, so the mix is not that of the screen.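 Rule for the calls: active = compounds whose percent cytotoxicity in the single-dose primary screen, scaled between solvent and toxic-drug controls, exceeds 50; inactive = the rest.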 Results with a measured potency or affinity are listed apart.

The assay can be described thus: cytotoxicity in KRAS-transformed pancreatic duct cells, primary screen, cell-based, fluorescence, HTS (AID 431).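 Note: 0% = DMSO solvent wells and 100% = doxorubicin-treated wells.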 Particulars: HPDE-C7K KRASV12 cells, Alamar Blue viability, 48 h; at 10 µM; stronger effect = higher value.
With `CCOC(=O)CC(=O)Nc1nnc(C(C)C)s1`, the cytotoxicity was -20.6% (inactive). Under `Cc1csc(=N)n1CC(=O)N1CCc2ccccc21` stands -5.1% (inactive); under `Cc1ccc(CCNc2ccccc2)c[n+]1[O-]`, -10.6% (inactive); under `CC(C)c1c(O)nc(SCc2ccccc2)[nH]c1=O`, -18% (inactive). For `CN(C)/C=C1/Sc2ccccc2C1=O`, the cytotoxicity was -18.3% (inactive). Under `COCCSc1nnc(-c2cccc(C#N)c2)n1C` stands -2.9% (inactive).

For `O=C1NCCN1C(=O)C12CC3CC(CC(C3)C1)C2`, the cytotoxicity was -2.7% (inactive).

Consider `O=C(CN(Cc1ccccc1F)S(=O)(=O)c1ccc(Cl)cc1)NCCCO`, for which the cytotoxicity was -0.2% (inactive). To `C=CCn1c(=N)c(C(=O)OCC)cc2c(=O)n3cccc(C)c3nc21` belongs 9.2% (inactive); to `CCOC(=O)CN1C(=O)C(O)(CC(=O)c2ccco2)c2ccccc21` (stereo not drawn), -77.9% (inactive). Take `Cc1cc(NS(=O)(=O)c2ccc(C3CCCCC3)cc2)no1`: the cytotoxicity is -3% (inactive). To `CCOC(=O)c1ccc(N2C(=O)C(C)=C(C)C2=O)cc1` belongs 35.6% (inactive). On to `O=C(NCc1ccco1)c1cccnc1-c1nc2ccccc2s1`, for which the cytotoxicity is 0% (inactive). For `Cc1ccc(CNC(=O)C2CCN(S(=O)(=O)c3cccs3)CC2)o1`, the cytotoxicity was -10.5% (inactive). Under `O=c1oc2cc(O)ccc2c2c1CCCC2` stands 30.5% (inactive); under `CCCCN(CC)C(=O)c1ccc(Cl)c(Cl)c1`, -3.6% (inactive); under `C=Cn1ccnc1P(=S)(c1ccc2c(c1)c1ccccc1n2CC)c1nccn1C=C`, 63.9% (active). To `CC(OC(=O)C1CC=CCC1C(N)=O)C(Cl)=C(Cl)Cl` (stereo not drawn) belongs -9.4% (inactive); to `COc1cccc(C(O)c2cnc(C(C)C)n2C)c1OC` (stereo not drawn), 10.6% (inactive).

With `Cc1cc(=O)oc2c(N)c(O)ccc12`, the cytotoxicity was -2.8% (inactive). To `COC(=O)c1[nH]c2ccc(C)cc2c1NS(=O)(=O)c1ccc(F)c(C)c1` belongs 10.9% (inactive); to `Cc1ccc(Nc2nc(N3CCOCC3)c3ccccc3n2)cc1`, 28.7% (inactive); to `COc1cccc(C2=CC(c3ccc(N(C)C)cc3)n3ncnc3N2)c1` (stereo not drawn), -1.1% (inactive). With `CCN1CCc2c(C#N)c(N3CCCCC3)nc(NCc3ccccc3)c2C1`, the cytotoxicity is 51.6% (active). To `COC(=O)c1cn(CC(=O)N2CCCCCC2)c2ccccc12` belongs 3.6% (inactive); to `COC(=O)c1ccc(CSc2nnc(Nc3ccccc3OC)s2)o1`, 44.9% (inactive). As for `CCOC(=O)CC(=O)Nc1nc2ccccc2s1`, the cytotoxicity is -6.8% (inactive).

In the case of `COc1cc2c(C#N)c(N3CCOCC3)nc(N)c2c(N)n1`, the cytotoxicity is 46.6% (inactive). To `CCC(C)NC(=O)c1c(N)n(/N=C/c2cccnc2)c2nc3ccccc3nc12` (stereo not drawn) belongs 51.8% (active). Take `O=c1oc(-c2cc3ccccc3o2)nc2sc3c(c12)CCCC3`: the cytotoxicity is 57.9% (active). Under `COc1cccc2sc(Nc3nnc(-c4ccccc4Cl)o3)nc12` stands 31.7% (inactive); under `COc1ccc(CCNC(=O)c2cnccn2)cc1`, -0.7% (inactive). Under `COc1ccc(CNc2nc3c(c(=O)n(Cc4ccc(Cl)cc4)c(=O)n3C)n2C)cc1` stands 32.7% (inactive). With `CCn1c(SCC(=O)Nc2nc(-c3ccccc3)cs2)nnc1-c1ccccc1O`, the cytotoxicity is 55.5% (active). Under `c1coc(-c2nc(-c3ccco3)c(-c3ccco3)nc2-c2ccco2)c1` stands -1.8% (inactive).

For `Cc1ccc2c(c1)nnn2C1CCN(CC(=O)Nc2ccc3c(c2)OCCO3)CC1`, the cytotoxicity was -7.5% (inactive). On to `Cc1c(-c2ccccc2)nc(N)c(C#N)c1-c1ccco1`, for which the cytotoxicity is -7.4% (inactive). On to `CC(C)CCOc1cccc(OCC(=O)N(C)C2CCS(=O)(=O)C2)c1` (stereo not drawn), for which the cytotoxicity is 4.8% (inactive). Under `CN(CCCn1c(=S)[nH]c2ncccc2c1=O)Cc1ccccc1` stands -13.7% (inactive); under `O=c1c2ccccc2nnn1CSc1nc2cc(Cl)ccc2c(=O)n1Cc1ccco1`, 6.2% (inactive); under `CCN1CCN(c2ncc3c(n2)CC(c2cc(OC)c(OC)c(OC)c2)CC3=O)CC1` (stereo not drawn), 62.1% (active). Under `CCCS(=O)(=O)N1CCCC(C(=O)NCCc2ccc(Cl)cc2)C1` (stereo not drawn) stands -3.4% (inactive). On to `N#CCc1ccc(NS(=O)(=O)c2ccc(N3CCCC3=O)cc2)cc1`, for which the cytotoxicity is -0.7% (inactive). With `CCOC(=O)C1C(=O)CC(C)(O)C(C(=O)OCC)C1c1ccco1` (stereo not drawn), the cytotoxicity was 1.3% (inactive). Under `O=C(Nc1ccc2oc(-c3ccccc3F)nc2c1)c1cncc(Br)c1` stands 14.2% (inactive); under `N#Cc1nc(COc2ccc(F)cc2)oc1NCCN1CCOCC1`, -2.9% (inactive). To `N#Cc1c(NCCCO)nc(-c2ccccc2)c2c1CCCC2` belongs 20.2% (inactive); to `CC(=O)Nc1ccc(NC(C)=O)s1`, -16.5% (inactive). To `C/C(=N\O)C(=O)C(CN1CCCCC1)CN1CCCCC1` belongs -6.8% (inactive); to `COc1ccc(NC(=O)N(CCCN(C)C)Cc2cc3cc(OC)ccc3[nH]c2=O)cc1`, -3% (inactive). On to `COc1ccc(CC(=O)Nc2c3c(nn2-c2cccc(C)c2C)CS(=O)C3)cc1OC` (stereo not drawn), for which the cytotoxicity is 0.8% (inactive). To `Cc1ccccc1CS(=O)(=O)Cc1ccc(C(=O)NCCCN2CCCC2=O)o1` belongs -10.2% (inactive). Under `Cc1ccc(Oc2ccc(NC(=O)c3ccco3)cc2)cc1` stands 84.2% (active); under `CCc1nnc(NC(=O)CSc2nnc(-c3ccoc3C)n2-c2ccc(C)cc2)s1`, -6.5% (inactive).

With `CCCCOC(=O)c1ccc(NC(=O)c2ccoc2C)cc1`, the cytotoxicity is 5% (inactive). Under `Cc1c(C(=O)OCC(C)C)[nH]c2c1C(=O)CC(c1ccco1)C2` (stereo not drawn) stands 66.2% (active).

For the molecule `CCOC(=O)Cn1c(-c2nonc2NC(=O)c2ccccc2F)nc2ccccc21`, the cytotoxicity was 41% (inactive). Under `CCC(CC)C(=O)Nc1ccccc1NC(C)=O` stands -16% (inactive); under `COCCOC(=O)c1[nH]c2c(c1C)C(=O)CC(c1ccco1)C2` (stereo not drawn), 65.5% (active). To `COc1cc2nc(N3CCN(C(=O)C4CCCO4)CC3)nc(N)c2cc1OC` (stereo not drawn) belongs -6.8% (inactive) and -0.8% (inactive); to `COC(=O)C(C)NS(=O)(=O)c1ccc(NC(C)=O)cc1` (stereo not drawn), -26.3% (inactive); to `CN1CCN(Cc2cc(COCc3ccccc3)c3cccnc3c2O)CC1`, 4.8% (inactive).

Take `OCCN(CCO)c1ncnc2c1sc1nc(N3CCOCC3)c3c(c12)CCCC3`: the cytotoxicity was 34.4% (inactive). Under `CC1(C(=O)NC2CCCC2)CCC(=O)N1CCC1=CCCCC1` (stereo not drawn) stands -21.1% (inactive); under `Cc1ccc(C)c(NC(=O)c2nnn(Cc3ccccc3C)c2N)c1`, -4.9% (inactive).

As for `N#Cc1nc(COc2ccccc2F)oc1N1CCCCCC1`, the cytotoxicity was -5.8% (inactive). To `O=C(O)c1ccc2cccc(Cl)c2c1O` belongs 24.3% (inactive); to `C[C@]12CC[C@@H]3c4ccc(O)cc4CC[C@H]3[C@@H]1CC[C@@H]2OC(=O)CCC(=O)O`, -1.7% (inactive).

For `COc1cc(OC)cc(-c2cc(NC(C)=O)n[nH]2)c1`, the cytotoxicity was -2% (inactive). For the molecule `Cc1cccc(Nc2nc(NCc3ccco3)nc(N3CCOCC3)n2)c1`, the cytotoxicity is 63.9% (active). Under `O=C(Nc1ccccc1C(=O)NCc1ccco1)c1ccco1` stands 7.2% (inactive). Under `Cc1ccc2c(c1)cc(CN(CCc1ccccc1)C(=O)N1CCOCC1)c1nnnn12` stands -24.7% (inactive); under `CC(=O)c1ccccc1OCCCN1CCCCC1`, 1.2% (inactive). `CC1CCCN(C(=O)c2ccc3nc[nH]c3c2)C1` (stereo not drawn): the cytotoxicity was -23.2% (inactive). To `CN(C(=O)c1ccc2c(=O)n3c(nc2c1)CCCCC3)c1ccccc1` belongs -5.5% (inactive).

As for `Cc1ccc(C(=O)CSc2nnc(CNc3nc(-c4ccccc4)cs3)n2C)cc1`, the cytotoxicity is 4.1% (inactive).

With `COCCNC(=O)c1cc(-c2ccc(Cl)c(Cl)c2)on1`, the cytotoxicity was -9.5% (inactive).

Take `O=C(c1ccco1)N1CCN(C(=O)N2c3ccccc3Sc3ccccc32)CC1`: the cytotoxicity is 74.4% (active). To `c1ccc(CN2CCN(c3nc4ccccc4n4cnnc34)CC2)cc1` belongs 1.8% (inactive). To `CCOC(=O)c1sc2nc(CSc3nc4ccccc4n3CC)[nH]c(=O)c2c1C` belongs -11.3% (inactive); to `COC(=O)C(NC(=O)c1ccccc1)=C(C)C`, -16.9% (inactive); to `O=c1[nH]c(Nc2ccccc2)cc2ccccc12`, 0.6% (inactive).

For `CC1CC(C)CN(S(=O)(=O)c2ccc(C(=O)Nc3nnc(-c4cccs4)o3)cc2)C1` (stereo not drawn), the cytotoxicity is 56.6% (active). To `CC(C)OCC(O)CN` (stereo not drawn) belongs -11.2% (inactive); to `O=C(NCN1C(=O)C2C3C=CC(C3)C2C1=O)Nc1nccs1` (stereo not drawn), -8.1% (inactive); to `COc1ccc2[nH]c3c(N4CCN(Cc5ccc6c(c5)OCO6)CC4)ncnc3c2c1`, 53.7% (active).

With `Cc1nn(Cc2ccccc2Cl)c(C)c1NC(=O)C1C2CCC(O2)C1C(=O)O` (stereo not drawn), the cytotoxicity is 0.4% (inactive).

As to `Cc1cc(NC(=O)c2cnn3c(C(F)F)cc(C4CC4)nc23)no1`, the cytotoxicity was 20.6% (inactive).

For the molecule `O=S(=O)(c1ccc2ccccc2c1)N(CC(O)CN1CCOCC1)c1ccccc1` (stereo not drawn), the cytotoxicity was -11.1% (inactive). To `COc1ccccc1-c1cc(C(F)(F)F)nc(N2CCCC2)n1` belongs -16.5% (inactive).

Consider `CC(C)Oc1ccc(NC(=O)Oc2ccccc2)cc1`, for which the cytotoxicity was 3.4% (inactive).

Turning to `CC(C)(C)NC(=O)Nc1ccccc1C(N)=O`, the cytotoxicity is -1.1% (inactive).

Take `CN(C)S(=O)(=O)c1cccc(COC(=O)C2=COCCO2)c1`: the cytotoxicity is -1.6% (inactive).
